Assay outcomes: PubChem, National Center for Advancing Translational Sciences (NCATS)
TRPV1 potentiator – enhances activation of the human vanilloid receptor TRPV1 | actives 0.02% (n = 320,000) | TRPV1-expressing cells, Fluo-8 calcium influx, capsaicin EC20 potentiation | AID 540277 | potentiation, % at 8.33 µM; in the data active = potentiation above about 80%; inconclusive = between about 30% and that limit; note: 0% is about no effect
Target sequence (Q8NER1 whole entry, looked up): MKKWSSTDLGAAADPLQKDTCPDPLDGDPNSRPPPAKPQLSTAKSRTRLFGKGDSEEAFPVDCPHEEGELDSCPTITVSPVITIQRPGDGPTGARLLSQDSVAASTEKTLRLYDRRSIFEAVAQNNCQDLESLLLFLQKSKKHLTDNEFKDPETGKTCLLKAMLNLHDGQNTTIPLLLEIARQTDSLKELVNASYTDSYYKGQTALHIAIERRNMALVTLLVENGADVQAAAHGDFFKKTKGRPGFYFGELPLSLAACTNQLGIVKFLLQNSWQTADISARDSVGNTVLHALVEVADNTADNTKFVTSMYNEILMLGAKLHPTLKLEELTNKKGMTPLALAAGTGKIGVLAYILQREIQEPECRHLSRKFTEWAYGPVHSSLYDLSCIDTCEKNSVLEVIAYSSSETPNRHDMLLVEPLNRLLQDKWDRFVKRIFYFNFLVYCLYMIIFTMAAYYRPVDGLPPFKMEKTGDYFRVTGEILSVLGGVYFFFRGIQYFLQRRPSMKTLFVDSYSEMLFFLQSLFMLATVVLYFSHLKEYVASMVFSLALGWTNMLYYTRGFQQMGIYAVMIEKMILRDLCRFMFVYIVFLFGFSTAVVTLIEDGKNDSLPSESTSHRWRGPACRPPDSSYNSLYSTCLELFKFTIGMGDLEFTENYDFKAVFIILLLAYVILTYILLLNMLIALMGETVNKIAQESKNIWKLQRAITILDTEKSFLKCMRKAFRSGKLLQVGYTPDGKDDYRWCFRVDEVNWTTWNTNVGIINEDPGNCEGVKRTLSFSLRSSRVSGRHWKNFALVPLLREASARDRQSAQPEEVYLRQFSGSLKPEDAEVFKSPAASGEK
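TRPV1-expressing cells were cultured overnight at 35.5C and loaded with Fluo-8 calcium dye for 40 to 90 min at room temperature. After a 10 s baseline, compound was added and calcium influx was read kinetically for 3 min (ex 480/em 520 nm).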
Gal4-VP16 FLuc – Gal4-VP16 reporter inhibition counter-screen. Drosophila S2 Gal4-VP16 UAS-luciferase, luminescence, 20 h. Potency, µM (highest dose often 53.6 µM), for the others: at the highest dose activity, negative = inhibition, hits mostly inhibitors. actives 3.5% (n = 310,000);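 note: Gal4-VP16 expression switched on by copper sulfate through the metallothionein promoter; potency is the fitted concentration of half-maximal effect; % is set by controls: 0 for no effect and ±100 for the full control effect; nearly all actives have a fitted effect of over 50% in size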
RORg inh – inhibitors of mouse ROR gamma transcriptional activity. Drosophila S2 Gal4-RORgamma UAS-luciferase reporter, 20 h. AID 2551. Potency, µM (doses to about 53.6 µM), for the others: at the highest dose activity change, negative = inhibition, hits mostly inhibitors. P51450. actives 5.4% (n = 310,000); note: potency is the fitted concentration of half-maximal effect; % is set by controls: 0 for no effect and ±100 for the full control effect; nearly all actives have a fitted effect of over 60% in size
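In this cell-based reporter format, copper sulfate (700 uM final) drives Gal4–ROR gamma fusion expression from a metallothionein promoter in Drosophila Schneider cells; compounds preincubated 1 hr, reporter read after 20 hr at ambient temperature.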
uPA surface inh – cell surface uPA generation inhibition; cell surface uPA generation assay, qHTS; Potency, µM (titrated, usually from 38.3 µM), inactives show top-dose activity change, negative = inhibition, actives largely listed as inhibitors; actives 0.31% (n = 330,000); AID 540303; active = well fitted inhibition curve with a large enough effect; inconclusive = small, poorly fitted or top-dose-only effect; inactive = no such curve, though single readings can be large or run the other way; tested in mouse RAW 264.7 cells; note: potency is the fitted concentration of half-maximal effect; % is set by controls: 0 for no effect and ±100 for the full control effect; nearly all actives have a fitted effect of over 55% in size
TRPV1 ag – agonists of human vanilloid receptor 1 (TRPV1); Q8NER1; TRPV1-expressing cells, Fluo-8 calcium influx, agonist mode; activation, % at 8.33 µM; actives 0.19% (n = 320,000); in the data active = activation above about 80%; inconclusive = between about 30% and that limit; note: 0% is about no effect
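Fluo-8 calcium influx in TRPV1-expressing cells, kinetic read (ex 480/em 520 nm). Compound added and read 3 min for agonist activity, followed by capsaicin at EC20 final and 2 min further read for enhancement.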
Active calls of the source: *; ? = inconclusive; . = not tested or not shown; ! = not confirmed by another sample; [ ] = another dose, or the depositor's remark. Only some compounds are listed: those with a hit (about 5.8% of all), similar ones and a draw of the others. Unless noted, calls come from the whole dose curve; as a rule, active = well fitted curve in the direction sought with a large enough effect; inconclusive = small, poorly fitted or top-dose-only effect, or another doubt; inactive = no such curve, though single readings can be large; an effect the other way counts as inactive or inconclusive.

SMILES	TRPV1 potentiator	Gal4-VP16 FLuc	RORg inh	uPA surface inh	TRPV1 ag
Cc1ccc(-n2nc3c(=O)n(CC(=O)NCCCc4ccccc4)nc(C)c3c2C)cc1	6.5	0.7%	10.6%	0.501µM*	1.9
CCC1(c2ccc(F)cc2)NC(=O)NC1=O (stereo unspecified)	-2.9	-10.9%	-3.4%	0.0%	-0.2
Cc1c(C(=O)Nc2nc3ccccc3[nH]2)cccc1[N+](=O)[O-]	-4.8	10µM*	7.94µM*	-7.3%	3.3
CCCC(=O)NC(c1ccc(OC)cc1)c1ccc2cccnc2c1O (stereo unspecified)	-1.9	4.47µM*	1.78µM*	-0.5%	4.4
COc1ccccc1OCCC(=O)OCC(=O)Nc1cc(S(=O)(=O)N2CCOCC2)ccc1Cl	0.1	11.5%	-28.6%	-0.7%	0.0
N/C(=N\c1nc2ccccc2o1)NC(=O)c1cccc(Br)c1	0.7	-2.4%	-24.7%	6.4%	0.1
O=C1NC2(CCCC2)N=C1c1ccc(F)cc1	1.2	-3.8%	-5.0%	3.0%	0.6
CN(CC(=O)Nc1ccccc1Cl)CC(=O)Nc1c(F)cccc1F	-1.5	-13.8%	-2.7%	.	6.0
CCNC(=S)N(Cc1ccco1)Cc1cc2cc(OCC)ccc2[nH]c1=O	-0.3	?	17.8µM*	?	-1.0
CCCOc1ccc(C(=O)Nc2nc(C)c(Cc3ccc4c(c3)OCO4)s2)cc1	6.1	?	?	?	4.3
COC(=O)c1sccc1NC(=O)c1cccc(F)c1	.	.	.	-3.5%	.
CCOc1ccccc1NC(=S)N1CCCc2ccccc21	-6.8	-5.1%	2.9%	-4.2%	1.9
CC(C)CNC(=S)NC(=O)c1ccc(Cl)cc1Cl	0.3	5.62µM*	7.08µM*	7.2%	15.7
CC(C)(C)C1CCC2(CC1)C(Nc1cccc(C(F)(F)F)c1)=NC(=S)N2CC#N (stereo unspecified)	7.3	12.6µM*	17.8µM*	3.0%	2.6
CC(C)c1ccccc1NC(=S)N1CCN(Cc2ccc3c(c2)OCO3)CC1	-6.3	?	11.2µM*	-1.7%	13.4
O=C(CN1CCN(c2ccc(O)cc2)CC1)NC(=O)NCc1ccco1	-3.2	2.5%	?	-5.2%	0.7
CCOc1ccccc1NC(=O)c1c(NC(=O)CCC(=O)O)sc2c1CCCCC2	7.3	?	10µM*	-10.1%	1.3
CCCCC(=O)NC(=S)NNC(=O)c1ccc(Cl)cc1Cl	?	-12.5%	11.2µM*	1.9%	-1.1
Cn1c(O)c(N=NC(=O)c2cccc(S(=O)(=O)N3CCCCC3)c2)c2ccccc21	2.7	-13.7%	-1.4%	-8.4%	-3.1
CCC(CC)NC(=O)c1cc(S(=O)(=O)N2CCCCC2)ccc1N1CCOCC1	-24.2	.	.	-11.5%	15.8
CCOC(=O)C1CCCN(S(=O)(=O)c2ccc(C)cc2)C1 (stereo unspecified)	-8.5	-15.0%	?	-1.8%	19.8
COc1ccc(-c2cnc3c(-c4ccc(F)cc4)cnn3c2N)cc1	10.8	17.3%	-33.4%	2.3%	-1.2
CC(C)=CCC1=C(OCC(=O)O)C(=O)c2ccccc2C1=O	?	2.24µM*	?	-14.0%	-0.9
COc1ccc(N/C=C/C(=O)c2ccccc2)cc1	-2.1	10µM*	7.94µM*	10µM*	3.0
COc1ccc2nc3c(c(-c4ccccc4)c2c1)CCC3	-17.1	17.8µM*!	11.2µM*	6.4%	?
SMILES	TRPV1 potentiator	Gal4-VP16 FLuc	RORg inh	uPA surface inh	TRPV1 ag
CCOC(=O)c1c(NC(=O)CSc2nncs2)sc(C)c1-c1ccccc1	3.7	0.447µM*	-24.8%	-5.2%	29.8
CCOC(=O)/C(C(=O)Nc1ccccc1Br)=C1/NC(C)(C)Cc2ccccc21	-9.9	-2.1%	-5.0%	6.0%	12.4
CC(=O)c1ccc(N2CCN(C(=O)CCC(=O)c3cccs3)CC2)cc1	-7.3	1.8%	-0.3%	2.2%	10.0
S=c1[nH]ncn1/N=C/c1cccc(Oc2ccccc2)c1	-3.1	7.08µM*	2.82µM*	3.8%	-0.6
CCCCCC(=O)NC(=S)Nc1ccc(NC(=O)c2ccco2)cc1	-8.2	?	10µM*	-11.2%	7.3
Cc1cc(C(=O)NNC(=S)NCC(C)C)no1	-6.4	-24.0%	7.94µM*	.	-0.6
CCOc1cccc(CNc2ccc(O)cc2)c1OCc1ccccc1Cl	5.5	-3.6%	-0.8%	1.8%	0.5
Cc1cccc(C)c1NC(=S)/N=C/N(C)C	-3.8	5.0%[10 µM]	20µM*	-2.4%	2.6
Cc1ccc(Cn2cc(/C=N/Nc3ccc([N+](=O)[O-])cn3)c3ccccc32)cc1	9.3	7.94µM*	11.2µM*	1.4%	-3.4
O=C(NC1CCS(=O)(=O)C1)c1cccc(Br)c1 (stereo unspecified)	4.4	.	.	3.2%	-0.3
C(=N\N=C\c1ccncc1)/c1ccncc1	-19.9	.	.	-0.1%	-0.6
CC(C)CCNC(=S)Nc1ccc(F)cc1	.	.	.	-0.3%	.
CCOC(=O)N1CCC2(CC1)C(C#N)=C(N)Oc1c2sc2nc(C)cc(C)c12	6.1	?	8.91µM*	-5.2%	7.1
Cc1ccc(S(=O)(=O)/N=C2\C=C(Nc3cccc(C(=O)O)c3)C(=O)c3ccccc32)c(C)c1	17.6	?	?	-3.0%	0.0
Cc1c(NC(=O)CCSCCc2ccccn2)cccc1[N+](=O)[O-]	-15.4	-17.8%	0.7%	0.9%	12.7
COc1ccc(NS(=O)(=O)c2ccc(-c3cnc(C4CC4)o3)cc2)cc1OC	-8.9	7.08µM*	?	?	29.6
Cc1ccc(NC(=O)CC2SCCNC2=O)cc1[N+](=O)[O-] (stereo unspecified)	-3.4	1.9%	6.4%	1.5%	2.8
CCCCOc1ccc(-c2cc(C(=O)NNC(=S)NCC)c3ccccc3n2)cc1	-9.5	2.51µM*	5.01µM*	.	21.6
CCc1ccc(S(=O)(=O)Nc2cc(SCC(=O)O)c(O)c3ccccc23)cc1	6.0	?	-38.0%	?	-0.9
COc1cc(CCC(O)CC(=O)CCc2ccccc2)ccc1O (stereo unspecified)	13.8	25.2%	?	-20.3%	84.2*
COc1ccc(N(/N=C2\Sc3ccccc3C2=O)C(C)=O)cc1	-14.5	19.1%	?	12.6%	13.3
COc1cccc(NC(=O)C2CC(=O)N/C(=N/NC(=O)c3ccc(C)cc3)S2)c1 (stereo unspecified)	3.1	11.2µM*	6.31µM*	4.9%	-1.3
O=C(Nc1nnc(-c2ccccc2Cl)o1)c1ccc(S(=O)(=O)N2CCCCCC2)cc1	3.7	0.398µM*	0.447µM*	-7.1%	4.3
O=C1c2ccccc2C(=O)N1Nc1ccccc1	.	0.9%	7.6%	13.3%	.
CN(C)CCCN(C(=O)CCc1ccccc1)c1nc2c(F)cccc2s1	2.1	-21.5%	-2.7%	4.3%	-5.7
O=C(O)Cn1ncc2ccccc2c1=O	-6.5	7.2%	-6.0%	0.3%	-0.2
NC(N)=NCCC[C@H](NC(=O)CC1(CC(=O)N2CCN(C3c4ccccc4NC(=O)c4ccccc43)CC2)CCCC1)C(=O)NCCn1c(=O)n(-c2ccccc2)n(-c2ccccc2)c1=O (stereo partly specified)	.	2.5%	-12.3%	.	.
COc1cccc(/C=N/n2c(COc3ccccc3)n[nH]c2=S)c1	-1.0	?	7.08µM*	-1.9%	10.1
O=C(CCCCCNc1nc(=S)[nH]c2ccccc12)NCc1ccccc1Cl	22.0	?	17.8µM*	.	-3.1
